HEK293 tox: kills HEK 293 cells | HEK 293 viability, ATP luminescence (CellTiter-Glo), 48-72 h | Potency, µM (highest dose often 115 µM), for the others: at the highest dose activity change, negative = cytotoxicity, usual class: inhibitors | 94,000 compounds, 6.6% hits | AID 1345083; also: nearly all actives have a fitted effect of over 60% in size
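HEK 293 cells at 250 cells/well were exposed to compounds by pintool transfer for 48 or 72 hr at 37 degree Celsius, 5% CO2. Viability was read as ATP-coupled luminescence with CellTiter-Glo after 10 min at room temperature.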
Luciferase inh: blocks purified firefly luciferase enzyme activity. P08659. purified P. pyralis luciferase, luminescence, biochemical. Potency, µM (series often up to 115 µM), most hits filed as inhibitors. 76,000 compounds, 2.5% hits. AID 1347043; also: nearly all actives have a fitted effect of over 65% in size
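Luminescence read by CCD imaging after purified firefly luciferase (10nM final) was added to substrate buffer holding 10uM D-luciferin and 10uM ATP, pH 7.5, pre-dosed with compound.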
NPR1 antag: human Npr1 receptor antagonism; P16066; HEK293 hNpr1 GloSensor cGMP, ANP-stimulated luminescence; Potency, µM (titrated, usually from 46.3 µM), for the others: top-dose activity change, negative = inhibition, usual class: inhibitors; 76,000 compounds, 1.6% hits; calls by dose curve; also: nearly all actives have a fitted effect of over 60% in size
Target sequence (P16066 whole entry, looked up): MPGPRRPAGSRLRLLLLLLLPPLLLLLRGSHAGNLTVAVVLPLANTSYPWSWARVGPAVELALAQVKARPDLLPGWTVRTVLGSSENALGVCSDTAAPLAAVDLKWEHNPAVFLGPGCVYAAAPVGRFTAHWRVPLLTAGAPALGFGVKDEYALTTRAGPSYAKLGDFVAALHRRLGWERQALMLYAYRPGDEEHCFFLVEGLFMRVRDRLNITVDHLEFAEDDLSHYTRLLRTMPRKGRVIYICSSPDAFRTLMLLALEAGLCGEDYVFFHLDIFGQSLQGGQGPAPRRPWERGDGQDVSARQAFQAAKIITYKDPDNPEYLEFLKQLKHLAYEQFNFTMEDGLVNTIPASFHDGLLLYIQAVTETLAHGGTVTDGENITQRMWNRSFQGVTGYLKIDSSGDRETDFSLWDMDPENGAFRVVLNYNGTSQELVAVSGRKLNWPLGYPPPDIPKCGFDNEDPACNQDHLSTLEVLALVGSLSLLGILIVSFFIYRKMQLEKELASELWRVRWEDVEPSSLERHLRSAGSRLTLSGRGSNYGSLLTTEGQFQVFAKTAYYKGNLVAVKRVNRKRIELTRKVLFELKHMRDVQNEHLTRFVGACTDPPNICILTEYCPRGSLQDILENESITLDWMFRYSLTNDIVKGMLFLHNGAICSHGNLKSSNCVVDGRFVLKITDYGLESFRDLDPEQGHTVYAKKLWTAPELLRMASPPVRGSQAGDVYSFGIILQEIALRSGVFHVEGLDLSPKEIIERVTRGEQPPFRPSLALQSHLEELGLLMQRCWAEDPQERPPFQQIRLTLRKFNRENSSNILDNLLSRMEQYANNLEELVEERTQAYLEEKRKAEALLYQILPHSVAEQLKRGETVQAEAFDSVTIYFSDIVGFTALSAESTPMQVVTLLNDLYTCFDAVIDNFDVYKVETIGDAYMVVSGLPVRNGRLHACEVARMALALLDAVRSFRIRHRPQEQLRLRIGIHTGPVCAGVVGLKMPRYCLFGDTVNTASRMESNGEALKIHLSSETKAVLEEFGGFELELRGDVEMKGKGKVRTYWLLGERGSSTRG
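HEK293 cells stably expressing human Npr1 and cGMP GloSensor pGS-40F, loaded 2 h with 2% GloSensor reagent, given compound 30 min at room temperature. Luminescence read before and 20 min after 0.1 nM hNppA.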
NIH3T3 tox: kills NIH 3T3 cells; NIH 3T3 viability, CellTiter-Glo ATP luminescence, 48-72 h; Potency, µM (titrated, usually from 96.7 µM), inactives show top-dose activity change, negative = cytotoxicity, usual class: inhibitors; 94,000 compounds, 4.3% hits; also: nearly all actives have a fitted effect of over 55% in size
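Cytotoxicity was measured by CellTiter-Glo ATP luminescence after 48 or 72 h compound exposure at 37 °C. Mouse NIH 3T3 fibroblasts were seeded at 400 cells/well and dosed by 23 nL pin transfer.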
HEK293 viab: cell viability loss counter-screen; 150,000 compounds, 0.12% hits; HEK-293-SNCA-luc viability, GF-AFC fluorescence, 24 h; Potency, µM (top dose mostly 57.1 µM), inactives show top-dose activity change, negative = cytotoxicity, most hits filed as cytotoxic;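 also: 0% = DMSO-treated cells and -100% = medium-only wells without cells; nearly all actives have a fitted effect of over 30% in size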
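Cytotoxicity counterscreen: after 24 h compound treatment of genome-edited SNCA-luciferase HEK-293 cells, live-cell protease substrate GF-AFC read by fluorescence after 30 min; activity scaled between DMSO (0%) and medium-only (-100%), curves Hill-fitted.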
SNCA expr inhib: inhibitors of alpha-synuclein (SNCA) gene expression. 140,000 compounds, 0.17% hits. Potency, µM (doses to about 57.2 µM), without a hit: top-dose activity change, negative = inhibition, most hits filed as inhibitors. HEK-293 SNCA-luciferase knock-in, luminescence, 24 h;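 also: plate controls were DMSO cells for no effect and cell-free wells for full effect; nearly all actives have a fitted effect of over 45% in size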
* hit, by the source's call; [ ] = dose if it differs, or a comment. In the library only some 7.4% were active in any assay of this set; here they are far more common. Unless noted, calls follow the shape of the dose curve; as a rule, active = well fitted curve in the direction sought with a large enough effect; inconclusive = small, poorly fitted or top-dose-only effect, or another doubt; inactive = no such curve, though single readings can be large; an effect the other way counts as inactive or inconclusive. Unless noted, % is scaled to controls: 0 for no effect and ±100 for the full control effect; potency is read from the fitted curve at half-maximal effect.

What do the screens show for `CC(C)=CCC[C@]1(C)C=Cc2c(O)c3c(c(CC=C(C)C)c2O1)O[C@]12C(=C[C@@H]4CC1C(C)(C)O[C@@]2(C/C=C(/C)C(=O)O)C4=O)C3=O`?
HEK293 viab: 1.9µM*

What do the screens show for `CN1CCN(C(=O)Cc2c[nH]c3ncc(-c4ccccc4Oc4ccccc4)cc23)CC1`?
HEK293 tox: 79µM*; Luciferase inh: inactive; NPR1 antag: inconclusive; NIH3T3 tox: inconclusive; HEK293 viab: -17%[87.6 µM]; SNCA expr inhib: -35%[87.6 µM]

Results for COc1ccc(-c2cc([C@H]3CN4CC[C@H]3C[C@@H]4CNS(=O)(=O)c3ccc(Cl)cc3)n(C)n2)cc1OC ?
HEK293 tox: 28µM*; Luciferase inh: inactive; NPR1 antag: -5%; NIH3T3 tox: inconclusive; HEK293 viab: 3%; SNCA expr inhib: 38%

Results for COc1cc2c(cc1OCc1ccccc1)NC(=O)C21CCN(CC2CC2)CC1 ?
HEK293 tox: 40µM*; Luciferase inh: inconclusive; NPR1 antag: -1%[70.6 µM]; NIH3T3 tox: 32µM*; HEK293 viab: -1%[87.6 µM]; SNCA expr inhib: 128%[87.6 µM]

Results for COc1ccc(OC)c(S(=O)(=O)NC[C@H]2C[C@@H]3CCN2C[C@@H]3c2cc(-c3ccc4ccccc4c3)nn2C)c1 ?
HEK293 tox: inconclusive; Luciferase inh: inactive; NPR1 antag: 1%; NIH3T3 tox: inconclusive; HEK293 viab: -6%; SNCA expr inhib: -1%

Results for Cc1ccc2c(n1)N(C)[C@H](CO)CCN(CCC(C)C)C2 ?
HEK293 tox: inconclusive; Luciferase inh: inactive; NPR1 antag: 3%[70.6 µM]; NIH3T3 tox: inconclusive; HEK293 viab: 3%[87.6 µM]; SNCA expr inhib: 12%[87.6 µM]

How did O=C(NCC1CCOCC1)c1cnc(Nc2ccc(Cl)cc2Cl)nc1C(F)(F)F do in these assays?
HEK293 viab: -5%; SNCA expr inhib: 2%

What do the screens show for `CCOC(=O)[C@H]1CN(C(=O)NCc2ccccc2)[C@]2(C)C(=O)N(CC(=O)N(C)C)c3ccccc3[C@H]12`?
HEK293 tox: inactive; NIH3T3 tox: inconclusive; HEK293 viab: -2%[23.9 µM]; SNCA expr inhib: 50%[25.6 µM]

How did O=C(CCc1nc2ccccc2s1)N1[C@H]2CC[C@@H]1c1cnc(-c3ccc(F)cc3)nc1C2 do in these assays?
HEK293 tox: 40µM*; Luciferase inh: inactive; NPR1 antag: 0.71µM*; NIH3T3 tox: -26%; HEK293 viab: 6%; SNCA expr inhib: -1%

Results for CN(C[C@H]1CN2CC[C@H]1C[C@@H]2CNC(=O)c1ccccc1)c1ccccc1 ?
HEK293 tox: inconclusive; Luciferase inh: inactive; NPR1 antag: -9%[70.6 µM]; NIH3T3 tox: inconclusive; HEK293 viab: -9%[87.6 µM]; SNCA expr inhib: -8%[87.6 µM]

How did COc1cc2c(cc1OC1CCCC1)NC(=O)C21CCN(C(=O)Cc2ccccc2)CC1 do in these assays?
HEK293 tox: 79µM*; Luciferase inh: inactive; NPR1 antag: inconclusive; NIH3T3 tox: 89µM*; HEK293 viab: -12%[87.6 µM]; SNCA expr inhib: -16%[87.6 µM]

What do the screens show for `COc1ccccc1N1CCN(C[C@H]2CN3CC[C@H]2C[C@@H]3CNC(=O)Nc2ccsc2)CC1`?
HEK293 tox: -12%; Luciferase inh: inactive; NPR1 antag: 2%; NIH3T3 tox: inconclusive; HEK293 viab: 3%; SNCA expr inhib: 3%

What do the screens show for `COc1cc2c(cc1OCC1CCCC1)N([S+](=O)([O-])c1ccc(Oc3ccccc3)cc1)CC21CCN(CC(=O)O)CC1`?
HEK293 tox: inconclusive; Luciferase inh: inactive; NPR1 antag: 0%; NIH3T3 tox: inconclusive; HEK293 viab: 1%; SNCA expr inhib: 3%

What do the screens show for `COc1ccc(-c2cc([C@H]3CN4CC[C@H]3C[C@@H]4CNC(=O)CCCC(=O)O)n(C)n2)cc1`?
HEK293 tox: -1%; Luciferase inh: inactive; NPR1 antag: -1%; NIH3T3 tox: -15%; HEK293 viab: 7%; SNCA expr inhib: -5%

How did CC(=O)NC[C@H]1C[C@@H]2CCN1C[C@@H]2c1cc(-c2ccc3ccccc3c2)nn1C do in these assays?
HEK293 tox: 56µM*; Luciferase inh: inconclusive; NPR1 antag: 3%[70.6 µM]; NIH3T3 tox: 32µM*; HEK293 viab: -17%[87.6 µM]; SNCA expr inhib: 15%[87.6 µM]

What do the screens show for `O=C(NCc1ccc2c(c1)OCO2)[C@H]1CN2CCC1C[C@@H]2Cn1cc(-c2cccc(O)c2)nn1` (stereo partly specified)?
HEK293 tox: inconclusive; Luciferase inh: inactive; NPR1 antag: 0%; NIH3T3 tox: -11%; HEK293 viab: -7%; SNCA expr inhib: 11%

What do the screens show for `CCOC(=O)[C@H]1CN(C(=O)CCc2ccccc2)[C@]2(C)C(=O)N(CCOC(C)=O)c3ccccc3[C@H]12`?
HEK293 tox: 89µM*; NIH3T3 tox: -29%

Results for CCOC(=O)[C@H]1CN(C(=O)c2ccc3c(c2)OCO3)[C@]2(C)C(=O)N(CC3CC3)c3ccccc3[C@H]12 ?
HEK293 tox: inconclusive; NIH3T3 tox: inconclusive; HEK293 viab: -6%[23.9 µM]; SNCA expr inhib: -18%[25.6 µM]

What do the screens show for `COCC(=O)NC[C@H]1C[C@@H]2CCN1C[C@@H]2CN1CCCC1`?
HEK293 tox: -25%[172 µM]; Luciferase inh: inactive; NPR1 antag: 3%[70.6 µM]; NIH3T3 tox: -17%[174 µM]; HEK293 viab: 4%[87.6 µM]; SNCA expr inhib: 12%[87.6 µM]

What do the screens show for `Ic1ccccc1CNC1C2CCN(CC2)C1C(c1ccccc1)c1ccccc1` (stereo unspecified)?
HEK293 viab: 22µM*; SNCA expr inhib: inconclusive

What do the screens show for `CCCS(=O)(=O)Nc1ccc2n(c1=O)C[C@H]1C[C@@H]2CN(Cc2cn(C)c3ccccc23)C1`?
HEK293 tox: inconclusive; Luciferase inh: inactive; NPR1 antag: -16%; NIH3T3 tox: inconclusive; HEK293 viab: -13%; SNCA expr inhib: 20%

What do the screens show for `Cc1ccccc1-c1ccc2n(c1=O)C[C@H]1C[C@@H]2CN(Cc2cccs2)C1`?
HEK293 tox: 71µM*; Luciferase inh: inactive; NPR1 antag: inconclusive; NIH3T3 tox: inconclusive; HEK293 viab: 2%[87.6 µM]; SNCA expr inhib: -26%[87.6 µM]

What do the screens show for `CC(O)=C(C#N)C(=O)Nc1cc(Br)ccc1Br`?
HEK293 viab: 2%; SNCA expr inhib: 76%

Screening data (PubChem BioAssay)
